In assay [1] the test system is HIV-1 nucleocapsid protein NCp7 (binding to TG oligonucleotide). The assay is described as follows: HIV Nucleocapsid (AID 346; call rule not given here;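 further: potency means the concentration at half of the fitted maximal effect; potency is for inhibitors that block NC binding and lower polarization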). The note with it: HIV-1 NC / fluorescein-TGTGTGTG probe, fluorescence polarization. An outline of the steps:
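Inhibition of nucleocapsid binding to single-stranded 5'-TGTGTGTG probe (10 nM) was measured by fluorescence polarization after 1 hr at room temperature with 100 nM protein under high-salt, zinc-containing, reducing conditions.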
For orientation: Fluorescence polarisation rises when a labelled molecule tumbles more slowly, as on binding a larger partner.

Assay [2] deals with Lysosomal acid glucosylceramidase (Homo sapiens) (UniProt P04062). As to the kind of experiment: Glucocerebrosidase-p2 (AID 348; in the data active means potency below about 10 µM; further: potency means the concentration at half of the fitted maximal effect). The note with it: purified GBA, blue fluorogenic substrate, 40 min. An outline of the steps:
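Normal human glucocerebrosidase (0.2 nM) with blue fluorogenic substrate (80 uM final) in citrate/phosphate pH 5.9 with 10mM sodium taurocholate, 0.01% tween-20; 40 min RT, NaOH/glycine stop; fluorescence Ex 365/Em 440; AC50 from a titration from 0.6 nM upwards.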

Assay [3] is described as follows: AP1 Signaling Pathway (AID 357; active means well fitted curve in either direction with a large enough effect, not every such curve was filed as active; further: on the % scale 0 is the no-effect control and ±100 the full control effect). The note with it: ME-180 AP-1-bla reporter, EGF-induced, beta-lactamase ratio, 5 h; series mostly up to 17.2 µM. A digest of the protocol: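 First, ME-180 AP-1-bla cells were cultured overnight at 37 °C in low-serum Opti-MEM. Next, titrated compounds with EC50 EGF were incubated 5 hours. Finally, CCF4 was added for 2.5 hours and the 460/530 nm ratio recorded.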

Assay [4] addresses Cytochrome P450 1A2 (Homo sapiens) (UniProt P05177). The assay is described as follows: p450-cyp1a2 (AID 410; calls by dose curve; further: potency means the concentration at half of the fitted maximal effect). The note with it: recombinant CYP1A2, luciferin-ME demethylation, luminescence; series mostly up to 25.6 µM. A digest of the protocol:
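O-Demethylation of luciferin 6' methyl ether by human CYP1A2 is monitored as luciferase luminescence. Substrate sits at Km (100uM); enzyme is 20nM. Values are scaled to 57 uM furafylline as maximal inhibition.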

The nature of assay [5]: NFAT Signaling Pathway (AID 444; active means well fitted curve in either direction with a large enough effect, not every such curve was filed as active;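 further: carbachol stimulus at about its EC50 of 1 µM final; on the % scale 0 is the no-effect control and ±100 the full control effect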). The note with it: Jurkat NFAT-bla M1, carbachol, beta-lactamase ratio, 5 h; at 7.69 µM (top of the series). A digest of the protocol:
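Read-out: CCF4 FRET ratio (460 nm/530 nm) after 1 h RT dye loading, used for %activity and AC50 from titration series. Cells: Jurkat NFAT-β-lactamase/M1 line, treated with compound plus 1 uM carbachol for 5 h, 37 °C.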

Assay [6] can be described thus: Stat Signaling Pathway (AID 446; active means well fitted curve in either direction with a large enough effect, not every such curve was filed as active;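 further: ME-180 cervical cancer cells given 40 pM IL-6 alongside compound; SIE-controlled beta-lactamase reporter measured as 460/530 nm FRET emission ratio; on the % scale 0 is the no-effect control and ±100 the full control effect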). The note with it: ME-180 (cervical carcinoma) SIE beta-lactamase reporter, IL-6 stimulated, 5 h; series mostly up to 17.2 µM. A digest of the protocol:
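Compound effects on IL-6-induced STAT reporter activity were measured in ME-180 cells. After overnight culture, cells were co-treated with 40 pM IL-6 for 5 hrs before beta-lactamase substrate loading at room temperature.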

For assay [7], the target named is Glucocorticoid receptor (Homo sapiens) (UniProt P04150). The assay is described as follows: GR-EFC Redistribution (AID 451; calls by dose curve; further: potency means the concentration at half of the fitted maximal effect). The note with it: CHO-K1 GR-EFC translocation, beta-gal luminescence, 2 h. An outline of the steps:
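Translocation of GR-ED fusion to nuclear EA restores b-gal, read by luminescence after 1 h room-temperature detection. Engineered CHO-K1 biosensor cells, 1,000/well, exposed 2 h at 37 C to titrations up to 46 uM final.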

Assay [8] concerns the target Mitogen-activated protein kinase 10 (Mus musculus) (UniProt Q61831). As to the kind of experiment: JNK3 AlphaScreen Assay (AID 530; active means well fitted curve in either direction with a large enough effect, not every such curve was filed as active;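 further: kinase came from lysate of stimulated human HepG2 cells; signal reports phosphorylation of biotinylated GST-cJun 1-79 at Ser73 with 10 µM ATP; on the % scale 0 is the no-effect control and ±100 the full control effect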). The note with it: JNK3 lysate, c-Jun phosphorylation; series mostly up to 57.1 µM. A digest of the protocol: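 qHTS titrations with 15 min compound pre-incubation before adding ATP (10 uM final). Read-out: AlphaScreen of Ser73-phosphorylated biotin-GST-cJun using HepG2 lysate JNK3 activated by IL-1β and TNFα.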

In assay [9] the target is 3',5'-cyclic-AMP phosphodiesterase 4B (Homo sapiens) (UniProt Q07343). The assay is described as follows: qHTS Assay for Inhibitors of PDE-IV (AID 607; active means well fitted activation curve with a large enough effect in the main read-out, with a control signal flat, not every such curve was filed as active; further: % of control where 0% means no effect). The note with it: HEK293 ACTOne CNG channel cells, membrane potential fluorescence; series mostly up to 22.9 µM. An outline of the steps: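 ACTOne HEK293 cells carry a modified cAMP-gated CNG channel and express endogenous PDE4; plated 1000 cells/well, compounds up to 22.9 uM final. Membrane-potential dye fluorescence (ex 535/em 590) was read; parental cells received 10 uM forskolin + 100 uM RO 20-1724.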
Sequence of 3',5'-cyclic-AMP phosphodiesterase 4B (Homo sapiens) (Q07343 whole entry, looked up): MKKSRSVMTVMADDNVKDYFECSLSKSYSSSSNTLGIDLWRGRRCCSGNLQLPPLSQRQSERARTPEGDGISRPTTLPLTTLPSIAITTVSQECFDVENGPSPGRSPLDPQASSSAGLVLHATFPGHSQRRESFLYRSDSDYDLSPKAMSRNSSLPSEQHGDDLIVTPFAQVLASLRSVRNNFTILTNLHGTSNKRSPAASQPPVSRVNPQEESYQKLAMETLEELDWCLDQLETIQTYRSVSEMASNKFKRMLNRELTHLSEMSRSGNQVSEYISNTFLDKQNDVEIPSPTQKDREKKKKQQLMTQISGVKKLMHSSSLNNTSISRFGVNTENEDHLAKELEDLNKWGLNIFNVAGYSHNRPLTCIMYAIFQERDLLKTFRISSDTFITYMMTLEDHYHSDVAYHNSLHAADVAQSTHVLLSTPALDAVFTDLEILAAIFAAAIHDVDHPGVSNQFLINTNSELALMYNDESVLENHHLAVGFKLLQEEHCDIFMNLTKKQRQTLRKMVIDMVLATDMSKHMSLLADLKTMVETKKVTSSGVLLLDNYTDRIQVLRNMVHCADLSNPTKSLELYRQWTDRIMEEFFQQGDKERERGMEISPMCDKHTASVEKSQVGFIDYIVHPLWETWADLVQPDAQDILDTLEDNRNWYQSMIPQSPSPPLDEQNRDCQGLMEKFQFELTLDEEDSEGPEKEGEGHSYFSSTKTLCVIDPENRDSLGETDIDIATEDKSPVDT
Background: In qHTS, concentration-response curves come from the screen itself.

The target in assay [10] is Cytochrome P450 3A4 (Homo sapiens) (UniProt P08684). The assay is described as follows: qHTS Assay for Inhibitors and Substrates of Cytochrome P450 3A4 (AID 884). Further: potency means the concentration at half of the fitted maximal effect; nearly all actives have a fitted effect of over 50% in size. The note with it: recombinant CYP3A4, Luciferin-PPXE luminescence; series mostly up to 57.1 µM. A digest of the protocol:
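Luminescent readout of luciferin produced by CYP3A4 (20 nM) dealkylation of Luciferin-PPXE, 25 uM (its KM). NADPH-driven reaction ran 60 min at RT after 10 min compound preincubation; data scaled to 57 uM ketoconazole as 100% inhibition.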

Assay [11] shares this target. The assay is described as follows: qHTS Assay for Activators of Cytochrome P450 3A4 (AID 885). Further: nearly all actives have a fitted effect of over 65% in size. The note with it: recombinant CYP3A4, Luciferin-PPXE luminescence, 60 min; series mostly up to 57.1 µM. A digest of the protocol: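 CYP3A4 activity: Luciferin-PPXE O-dealkylation, 25uM substrate, 200mM KPO4, RT throughout. Read-out is luciferase luminescence; higher values reflect activation.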

The target in assay [12] is Cytochrome P450 2D6 (Homo sapiens) (UniProt P10635). The assay is described as follows: qHTS Assay for Inhibitors and Substrates of Cytochrome P450 2D6 (AID 891). Further: potency means the concentration at half of the fitted maximal effect; nearly all actives have a fitted effect of over 60% in size. The note with it: recombinant CYP2D6, luciferin-ME EGE luminescence; series mostly up to 57.1 µM. An outline of the steps:
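Luminescent read-out of luciferin formed by 5 nM human CYP2D6 demethylating 30 uM Luciferin-ME EGE (Km level) over 60 min at room temperature after NADPH regeneration addition. Data normalized to full inhibition by 1.43 uM quinidine.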

Assay [13] has as its target Ubiquitin carboxyl-terminal hydrolase 1 (Homo sapiens) (UniProt O94782). The assay is described as follows: Inhibitors of USP1/UAF1: Pilot qHTS (AID 504865).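 Further: rhodamine fluorescence freed from ubiquitin-rhodamine substrate followed over time; top concentration of the series differs between compounds; on the % scale 0 is the no-effect control and ±100 the full control effect; nearly all actives have a fitted effect of over 35% in size.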 The note with it: purified USP1/UAF1, Ub-rhodamine cleavage fluorescence; series mostly up to 114 µM. An outline of the steps:
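Enzyme-free wells gave the negative control, while test wells held 1nM USP1/UAF1 preincubated with compound for 15 min at room temperature. Ub-Rho at 150nM final started the reaction, and fluorescence at 480/540 nm was recorded kinetically.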

The nature of assay [14]: Primary qHTS for small molecule stabilizers of the endoplasmic reticulum resident proteome: Secreted ER Calcium Modulated Protein (SERCaMP) assay (AID 1508630). Further: on the % scale 0 is the no-effect control and ±100 the full control effect. The note with it: SH-SY5Y GLuc-SERCaMP (Gaussia luciferase released on ER calcium loss) secretion, thapsigargin, luminescence; series mostly up to 38.4 µM. An outline of the steps:
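The SH-SY5Y reporter protocol was run at 3 concentrations up to 38.3 uM (primary) or 11 concentrations (follow-up): 16 h compound, 100 nM thapsigargin for 4 h, then extracellular luciferase luminescence.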

Assay [15] deals with Cytochrome P450 2C9 (Homo sapiens) (UniProt P11712). The assay is described as follows: qHTS Assay for Inhibitors and Substrates of Cytochrome P450 2C9 (AID 883). Further: potency means the concentration at half of the fitted maximal effect; nearly all actives have a fitted effect of over 60% in size. The note with it: recombinant CYP2C9, luciferin-H luminescence, 60 min; series mostly up to 57.1 µM. An outline of the steps: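 Turnover of Luciferin-H (100uM, KM) by 10nM human CYP2C9 was measured over 60 min at 37C with NADPH regeneration; inhibitors and some substrates reduce luminescence. Data normalized to sulphaphenazole 57uM.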
Sequence of Cytochrome P450 2C9 (Homo sapiens) (P11712 whole entry, looked up): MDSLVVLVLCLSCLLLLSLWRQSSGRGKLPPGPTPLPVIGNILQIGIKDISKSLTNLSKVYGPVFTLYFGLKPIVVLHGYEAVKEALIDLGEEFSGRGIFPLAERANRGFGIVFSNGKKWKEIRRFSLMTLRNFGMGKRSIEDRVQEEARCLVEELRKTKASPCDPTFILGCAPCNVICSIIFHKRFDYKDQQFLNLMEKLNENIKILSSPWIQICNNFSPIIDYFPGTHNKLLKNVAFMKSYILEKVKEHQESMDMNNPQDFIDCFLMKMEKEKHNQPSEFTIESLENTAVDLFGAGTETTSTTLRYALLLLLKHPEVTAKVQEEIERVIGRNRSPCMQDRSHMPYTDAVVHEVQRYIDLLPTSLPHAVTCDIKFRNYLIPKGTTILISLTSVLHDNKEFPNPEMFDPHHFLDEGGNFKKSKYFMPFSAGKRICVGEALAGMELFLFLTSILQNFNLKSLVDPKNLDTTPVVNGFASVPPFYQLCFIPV

Assay [16] can be described thus: qHTS Assay for Lipid Storage Modulators (AID 1519; calls by dose curve). The note with it: Drosophila S3 cells, BODIPY lipid droplet/cell ratio, laser cytometry, cells loaded with oleic acid; for activity change, negative = inhibition: at 57.5 µM (top of the series). An outline of the steps:
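Cells seeded at 5,000 per well were treated with compounds over a concentration series and loaded with oleic acid (400 uM, as added). Lipid droplet fluorescence (488 nm excitation, 500-530 nm channel) was read by laser-scanning cytometry and normalized to 20 uM Triacsin C.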

The mark [17] stands for this setting: measured here: cell count channel max response.
Setting [18] is: measured here: lipid channel max response.

We go through five molecules from PubChem BioAssay (NCATS).

The structures appear in SMILES notation. Results filed as inconclusive are left out. Active and inactive are the calls of the source. Unless noted, the call rests on the fitted dose curve; in most records, active means well fitted curve in the direction sought with a large enough effect; inconclusive means small, poorly fitted or top-dose-only effect, or another doubt; inactive means no such curve, though single readings can be large; an effect the other way counts as inactive or inconclusive. Bounds are passed on as bounds.

Sequence of Glucocorticoid receptor (Homo sapiens) (P04150 whole entry, looked up, the tested form may be a part): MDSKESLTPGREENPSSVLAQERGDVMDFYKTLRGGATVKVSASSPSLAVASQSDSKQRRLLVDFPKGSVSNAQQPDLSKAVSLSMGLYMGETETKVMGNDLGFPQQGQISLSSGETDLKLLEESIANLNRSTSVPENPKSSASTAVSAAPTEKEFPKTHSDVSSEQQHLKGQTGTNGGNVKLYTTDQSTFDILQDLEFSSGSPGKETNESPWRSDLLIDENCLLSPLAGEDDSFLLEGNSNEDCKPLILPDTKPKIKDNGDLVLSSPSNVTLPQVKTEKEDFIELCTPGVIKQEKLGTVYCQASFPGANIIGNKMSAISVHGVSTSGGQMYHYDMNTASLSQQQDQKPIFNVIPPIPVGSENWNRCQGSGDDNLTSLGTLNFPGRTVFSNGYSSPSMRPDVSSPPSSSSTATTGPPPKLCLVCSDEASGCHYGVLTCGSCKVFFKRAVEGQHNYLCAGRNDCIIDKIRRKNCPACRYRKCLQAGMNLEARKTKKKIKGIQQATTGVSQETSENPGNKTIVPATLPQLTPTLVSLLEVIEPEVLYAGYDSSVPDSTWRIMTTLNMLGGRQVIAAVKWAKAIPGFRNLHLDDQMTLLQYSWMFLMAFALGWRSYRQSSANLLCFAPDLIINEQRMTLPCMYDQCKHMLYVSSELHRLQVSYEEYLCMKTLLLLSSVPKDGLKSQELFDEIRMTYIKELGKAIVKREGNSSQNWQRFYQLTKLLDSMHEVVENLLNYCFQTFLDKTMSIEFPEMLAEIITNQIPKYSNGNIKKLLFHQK
Sequence of Cytochrome P450 3A4 (Homo sapiens) (P08684 whole entry, looked up): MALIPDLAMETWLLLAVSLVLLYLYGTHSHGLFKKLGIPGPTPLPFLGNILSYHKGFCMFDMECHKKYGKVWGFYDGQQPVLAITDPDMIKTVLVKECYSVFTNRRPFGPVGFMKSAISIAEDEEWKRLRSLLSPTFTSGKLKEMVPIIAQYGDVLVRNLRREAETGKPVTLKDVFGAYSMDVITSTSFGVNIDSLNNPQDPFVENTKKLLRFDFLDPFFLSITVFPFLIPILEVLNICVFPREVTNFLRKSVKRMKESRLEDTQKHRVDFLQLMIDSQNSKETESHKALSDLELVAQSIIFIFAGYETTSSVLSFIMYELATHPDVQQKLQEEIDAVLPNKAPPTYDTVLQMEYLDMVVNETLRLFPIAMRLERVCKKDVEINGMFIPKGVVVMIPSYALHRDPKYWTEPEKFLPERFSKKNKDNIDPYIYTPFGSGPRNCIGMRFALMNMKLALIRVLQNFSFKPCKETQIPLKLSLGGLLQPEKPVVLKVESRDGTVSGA
Sequence of Lysosomal acid glucosylceramidase (Homo sapiens) (P04062 whole entry, looked up): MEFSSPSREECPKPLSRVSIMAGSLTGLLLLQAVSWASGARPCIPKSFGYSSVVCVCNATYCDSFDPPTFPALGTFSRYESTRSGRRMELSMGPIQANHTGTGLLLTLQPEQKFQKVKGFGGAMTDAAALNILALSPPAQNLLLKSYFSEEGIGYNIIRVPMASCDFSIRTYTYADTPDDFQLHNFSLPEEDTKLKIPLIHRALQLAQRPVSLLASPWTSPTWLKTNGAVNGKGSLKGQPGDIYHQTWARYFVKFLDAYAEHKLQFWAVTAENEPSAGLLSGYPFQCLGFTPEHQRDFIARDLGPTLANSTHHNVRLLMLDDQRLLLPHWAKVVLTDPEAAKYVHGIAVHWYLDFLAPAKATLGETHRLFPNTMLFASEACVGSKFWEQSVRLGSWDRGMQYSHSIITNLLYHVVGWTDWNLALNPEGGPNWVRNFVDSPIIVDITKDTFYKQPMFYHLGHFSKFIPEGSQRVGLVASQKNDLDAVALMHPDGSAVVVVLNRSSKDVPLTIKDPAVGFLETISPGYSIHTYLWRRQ
Sequence of Ubiquitin carboxyl-terminal hydrolase 1 (Homo sapiens) (O94782 whole entry, looked up): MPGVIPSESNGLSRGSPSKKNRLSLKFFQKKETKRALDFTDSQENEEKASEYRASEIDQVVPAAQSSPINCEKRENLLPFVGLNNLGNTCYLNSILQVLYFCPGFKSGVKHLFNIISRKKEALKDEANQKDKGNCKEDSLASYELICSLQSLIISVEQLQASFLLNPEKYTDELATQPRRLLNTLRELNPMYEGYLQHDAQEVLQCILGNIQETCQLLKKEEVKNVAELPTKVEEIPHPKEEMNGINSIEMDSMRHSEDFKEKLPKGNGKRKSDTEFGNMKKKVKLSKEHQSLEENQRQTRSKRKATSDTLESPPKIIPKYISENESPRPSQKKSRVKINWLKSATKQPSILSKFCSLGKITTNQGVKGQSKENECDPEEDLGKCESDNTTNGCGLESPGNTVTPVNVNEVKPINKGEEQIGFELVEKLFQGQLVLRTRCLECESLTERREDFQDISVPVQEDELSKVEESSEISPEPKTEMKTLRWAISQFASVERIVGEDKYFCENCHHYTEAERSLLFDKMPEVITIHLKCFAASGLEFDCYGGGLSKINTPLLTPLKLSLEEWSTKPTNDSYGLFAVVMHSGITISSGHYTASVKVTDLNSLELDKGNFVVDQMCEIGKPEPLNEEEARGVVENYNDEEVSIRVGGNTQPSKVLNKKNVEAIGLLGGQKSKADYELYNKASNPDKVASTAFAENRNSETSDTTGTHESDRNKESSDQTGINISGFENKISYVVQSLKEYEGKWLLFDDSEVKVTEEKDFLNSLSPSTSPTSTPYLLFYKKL
Sequence of Cytochrome P450 1A2 (Homo sapiens) (P05177 whole entry, looked up): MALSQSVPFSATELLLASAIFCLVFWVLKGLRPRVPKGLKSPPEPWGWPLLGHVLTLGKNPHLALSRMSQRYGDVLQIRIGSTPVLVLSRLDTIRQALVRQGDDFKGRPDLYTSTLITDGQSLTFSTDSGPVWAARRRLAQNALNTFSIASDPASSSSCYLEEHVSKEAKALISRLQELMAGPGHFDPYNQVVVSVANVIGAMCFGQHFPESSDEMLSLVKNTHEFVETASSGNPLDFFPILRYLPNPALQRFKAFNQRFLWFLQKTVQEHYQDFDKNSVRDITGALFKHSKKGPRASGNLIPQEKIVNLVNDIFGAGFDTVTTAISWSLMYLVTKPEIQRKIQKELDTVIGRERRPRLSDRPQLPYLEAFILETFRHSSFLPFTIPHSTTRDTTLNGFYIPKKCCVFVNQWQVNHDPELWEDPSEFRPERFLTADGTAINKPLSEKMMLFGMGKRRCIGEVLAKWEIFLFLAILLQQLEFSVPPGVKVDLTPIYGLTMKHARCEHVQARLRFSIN
Sequence of Cytochrome P450 2D6 (Homo sapiens) (P10635 whole entry, looked up): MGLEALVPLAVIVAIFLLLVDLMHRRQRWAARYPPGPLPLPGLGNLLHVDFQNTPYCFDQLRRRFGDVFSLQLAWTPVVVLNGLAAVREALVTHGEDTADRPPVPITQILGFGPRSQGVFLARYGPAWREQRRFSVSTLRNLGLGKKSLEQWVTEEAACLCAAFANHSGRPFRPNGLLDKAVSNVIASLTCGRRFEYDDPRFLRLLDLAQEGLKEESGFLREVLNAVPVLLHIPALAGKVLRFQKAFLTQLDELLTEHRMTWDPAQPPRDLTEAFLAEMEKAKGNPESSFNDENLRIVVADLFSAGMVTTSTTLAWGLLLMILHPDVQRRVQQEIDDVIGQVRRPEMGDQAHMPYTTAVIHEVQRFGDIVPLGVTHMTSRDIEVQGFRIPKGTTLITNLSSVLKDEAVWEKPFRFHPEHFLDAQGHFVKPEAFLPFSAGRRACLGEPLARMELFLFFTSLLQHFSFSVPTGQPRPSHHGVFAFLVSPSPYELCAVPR

`Clc1ccccc1-c1cncnc1NCCc1cnc[nH]1`: the Potency in assay [1] is > 20 µM (inactive); in assay [2], > 11.4 µM (inactive); in assay [4] it was 1.58 µM (active); in assay [7], > 46 µM (inactive); in assay [10] it was 0.501 µM (active); in assay [12], 3.98 µM (active). Also, the result in [3], in assay [6], in [8] and in assay [14] was inactive. Further, the activity change, negative = inhibition in assay [5] is -21.6% (inactive). For the same molecule, the Potency result in assay [9], in assay [11] and in [13] was “inactive” each time.

As for `O=C(Oc1ccccc1)N1CCC2(CC1)CN(Cc1ccncc1)C2`, the Potency in [1] is > 20 µM (inactive); in assay [2] it was > 11.4 µM (inactive); in assay [4] it was 10 µM (active); in assay [7] it was > 46 µM (inactive); in assay [15], 3.16 µM (active). Besides, the result in [3], in assay [6], in assay [8] and in assay [14] was inactive. Moreover, the Potency result in assay [9] and in assay [11] was “inactive” throughout.

For `O=C(c1csnn1)N1CCC[C@@]2(CCN(Cc3ccncc3)C2)C1`, the Potency in assay [2] is > 11.4 µM (inactive); in assay [7], > 46 µM (inactive). The outcome in [3], in [6], in assay [8] and in assay [14] was inactive. Also, the activity change, negative = inhibition in [5] was -2.7% (inactive); in assay [16], 4.95% (inactive). Also, the Potency result in [9] was “inactive”. Besides, the figures for the max response in assay [16] (setting [17]) and in assay [16] (setting [18]) were 21.7% and 28.5%, respectively.

For `C/C=C/c1ccc2c(c1)OCO2`, the call in assay [8] was inactive. In addition, the Potency entry in assay [11] and in [13] was “inactive” throughout. For the same molecule, the activity change, negative = inhibition in assay [16] is 7.07% (inactive). In addition, the max response in [16] (setting [17]) came out at 10.4%; in assay [16] (setting [18]), 20.9%.

On to `C=CCc1ccc2c(c1)OCO2`, for which the molecule was classed as inactive in [8]. The Potency entry in assay [11] and in assay [13] was “inactive” each time. The activity change, negative = inhibition in assay [16] is 12.7% (inactive). Besides, the values for the max response in assay [16] (setting [17]) and in assay [16] (setting [18]) were 13.6% and 31.4%, respectively.
